UCHL1 block = human UCHL1 deubiquitinase inhibition; inhibition, % at 20 µM; P09936; purified UCHL1, Ub-rhodamine cleavage fluorescence; 0.2% of 47,000 active; AID 1645859
USP7 inh = blocks human USP7 ubiquitin-rhodamine cleavage. 0.3% of 47,000 active. purified USP7, Ub-rhodamine cleavage fluorescence. inhibition, % at 20 µM
OTUD3 block = blocks human OTUD3 ubiquitin-rhodamine cleavage; Q5T2D3; purified OTUD3, Ub-rhodamine fluorescence, 2 h; inhibition, % at 25 µM; 0.7% of 47,000 active
Target sequence (Q5T2D3 whole entry, looked up): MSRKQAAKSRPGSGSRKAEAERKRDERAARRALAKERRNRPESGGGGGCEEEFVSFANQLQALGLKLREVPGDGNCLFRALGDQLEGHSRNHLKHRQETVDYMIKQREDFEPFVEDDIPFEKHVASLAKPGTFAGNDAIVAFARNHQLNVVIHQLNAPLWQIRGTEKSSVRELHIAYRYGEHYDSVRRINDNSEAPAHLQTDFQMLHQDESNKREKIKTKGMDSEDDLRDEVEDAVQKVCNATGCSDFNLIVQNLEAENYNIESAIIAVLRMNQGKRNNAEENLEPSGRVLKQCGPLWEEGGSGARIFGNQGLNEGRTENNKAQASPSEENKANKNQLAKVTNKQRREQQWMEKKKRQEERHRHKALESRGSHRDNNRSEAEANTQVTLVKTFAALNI
USP10 inh = blocks human USP10 ubiquitin-rhodamine cleavage; purified USP10, Ub-rhodamine fluorescence, 60 min; inhibition, % at 20 µM; 1.1% of 47,000 active; AID 1645856
USP8 inh = human USP8 deubiquitinase inhibition. inhibition, % at 20 µM. P40818. AID 1645853. 4.2% of 47,000 active. purified USP8, Ub-rhodamine cleavage fluorescence, 30 min
USP28 block = blocks human USP28 ubiquitin-rhodamine cleavage; inhibition, % at 25 µM; 3% of 47,000 active; Q96RU2; purified USP28, Ub-rhodamine cleavage fluorescence, 30 min; AID 1645857
Of the large screens only hits and unclear results are named; the others gave an inactive call. Sampled rows, rich in hits. Any-hit rate of the full collection: about 6.8%. No stated cut-off is given here; in the data, active means inhibition above about 30%; inactive means the rest.

CC(C)(C)OC(=O)NC(Cc1cn(C=O)c2ccccc12)C(=O)O (centres undefined)	none
O=C(Nc1ccc2c(c1)OCO2)[C@H]1C[C@@H]2CN(Cc3ccccc3)C[C@H]1O2	none
COc1ccc(C(=O)Nc2ccc(C)c(N3CCCC3=O)c2)cc1	none
N#Cc1ccccc1NC(=O)c1cc2c(s1)-c1ccccc1S(=O)(=O)C2	OTUD3 block 56, USP10 inh 49, USP28 block 88
CCOC(=O)C1=C(CN2CCC(C(=O)OCC)CC2)NC(=O)NC1c1ccc(F)cc1 (centres undefined)	none
COc1cccc(C(=O)Nc2nonc2-c2ccc(C(C)C)cc2)c1	USP8 inh 43.5
COc1ccccc1C(=O)Nc1ccc(-c2nc3ccccc3o2)c(O)c1	USP10 inh 32.2, USP8 inh 37.3
O=C(Nc1ccc(Oc2cccc3cccnc23)cc1)c1cccs1	USP28 block 86
COc1cccc(NC(=O)CCNc2cc(C)nc3nc(-c4cccnc4)nn23)c1	none
Cc1ccc(NC(=O)c2nnn(-c3ccc(C)c(C)c3)c2C)cc1C	none
Cc1ccccc1CNC(=O)c1cccc(N2C(=O)CCS2(=O)=O)c1	none
Cc1cccc(C(=O)NC(NC(=O)c2cccc(C)c2)c2ccccc2F)c1	USP8 inh 57
CCC(CO)Nc1ncnc2c1oc1nc(CC(C)C)c3c(c12)CCC3 (centres undefined)	none
Cc1cc(C)cc(-n2cnc3cc(C(=O)NCCC4=CCCCC4)ccc32)c1	USP28 block 63
O=C(NCC1CC1)C1CCCN(c2ccc(-c3ccccc3)nn2)C1 (centres undefined)	OTUD3 block 30
COc1ccc(S(=O)(=O)N2CCc3ccccc32)cc1C(=O)Nc1ccc2c(c1)NC(=O)C(C)O2 (centres undefined)	USP10 inh 35, USP8 inh 71
N#Cc1cccc(C(=O)Nc2cccc(C(=O)N3CCCC3C(=O)NC3CCCC3)c2)c1 (centres undefined)	none
CCCC1(c2ccccc2)NC(=O)N(CC(=O)N(C)c2ccccc2)C1=O (centres undefined)	none
O=C(Cn1cc(S(=O)(=O)Cc2ccccc2)c2ccccc21)NC1CCCCC1	USP8 inh 30
O=C(Nc1nc2ccccc2s1)c1cc2ccc3cccnc3c2[nH]1	USP10 inh 35.2 (no result: USP28 block)
Nc1nc(OCc2ccccc2)c2[nH]c(/C=C/c3cccs3)nc2n1	USP8 inh 71.7, USP28 block 67.5
Cc1ccc(N(Cc2nc3nc(C)cc(C)n3n2)C(=O)Cc2ccc(Cl)cc2)cc1	none
COc1ccc(C(=O)Nc2nc(-c3ccc4c(c3)NC(=O)CO4)c(C)s2)cc1OC	none
CCc1ccccc1NC(=O)N1CCC(c2nc3c(nnn3Cc3ccc(F)cc3)c(=O)[nH]2)CC1	none
CCC(C(=O)Nc1ccccc1F)n1c(SCc2cccc(F)c2)nc2ccncc21 (centres undefined)	none
Cc1ccc(NC(=O)c2cc(C(C)C)on2)cc1C	USP28 block 42
COc1cccc(NC(=O)Cn2c3ccccc3n3c(=O)cc(-c4ccccc4)nc23)c1	USP10 inh 48.8, USP8 inh 88.2
COC(=O)c1cc(NC/C=C/c2ccccc2)ccc1N1CCOCC1	none
O=C1COc2ccccc2C/C=C/CC2(CCN(Cc3ccncc3)CC2)C(=O)NCCN1	none
Cc1ccc2oc(-c3cc(NC(=O)c4cccc(-n5cnnc5)n4)ccc3O)nc2c1	none (no result: USP28 block)
O=C(Nc1ccc(N2CCCCC2)cc1)c1cccc(N2C(=O)CCS2(=O)=O)c1	USP8 inh 43
CC(C)(C)C1CCc2noc(C3CCN(C(=O)CCN4C(=O)CSC4=O)CC3)c2C1 (centres undefined)	none
Cc1nn(-c2ccccc2)c2c1C(c1cccnc1)c1c(ncn3nc(-c4cccc5ccccc45)nc13)O2 (centres undefined)	none
Cc1ccc(CS(=O)(=O)c2cn(CC(=O)NCc3ccccc3)c3ccccc23)cc1	none
COc1ccc(Cl)cc1NC(=O)CSc1nnc(-c2ccoc2C)o1	none
CCN(CC)c1nc(F)c2c(c1F)S(=O)(=O)CCN2Cc1cccnc1	USP8 inh 90
Cc1ccc(Cn2nnc3c(=O)[nH]c(C4CCN(S(=O)(=O)c5ccc(S(=O)(=O)NC6CC6)cc5)CC4)nc32)cc1	none
CC1CCN(c2ccc(NC(=O)C3CCCN(c4ncccn4)C3)cc2C(N)=O)CC1 (centres undefined)	none
O=c1c2cc(Br)ccc2[nH]c(=S)n1Cc1cccnc1	USP10 inh 31.7, USP8 inh 87.8
COc1cc(O)c2c(=O)c(-c3ccc(O)cc3)coc2c1	USP8 inh 35, USP28 block 30
COc1ccc(NC(=O)c2nnn(-c3ccccc3)c2C)cc1Cl	none
Cc1ccc(NCc2cc3c(C(C)(C)C)nn(-c4ccc(Cl)cc4)c3[nH]c2=O)cc1	USP8 inh 84
CC(Oc1ccc(F)cc1)C(=O)Nc1cccc2cccnc12 (centres undefined)	none
COc1ccc(CC2NC(=O)C3(CCN(C(=O)NCc4ccccc4)CC3)NC2=O)cc1 (centres undefined)	none
Cc1cc(=O)c2c(O)oc(O)c3c(O)cc(=O)c1c32	USP8 inh 30.9
